# MEKK2 mut-MEK5 = MEK5 binding signal on mutant MEKK2 PB1, primary screen, biochemical, multiplex bead flow cytometry, Alexa488-MEK5; Alexa488-MEK5 binding to MEKK2 mutant; percent response, % at 10 µM; hit rate 0.35% among 290,000; AID 1530, 2009; in the data active = percent response above about 24%, passing the limit was not always enough
# CHT block = inhibitors of human choline transporter CHT | High affinity choline transporter 1 (Homo sapiens), Q9GZV3 | CHT-expressing cells, membrane potential dye, choline response; hits give low values | B-score at 10 µM | hit rate 0.86% among 310,000;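 active = B-score over 3 SD under the library average, and starting fluorescence ratio not unusually high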;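 also: choline stimulus applied at its EC90 after an EC20 pre-addition; B-score computed on integrated fluorescence ratio after choline addition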
# Target sequence (Q9GZV3 whole entry, looked up): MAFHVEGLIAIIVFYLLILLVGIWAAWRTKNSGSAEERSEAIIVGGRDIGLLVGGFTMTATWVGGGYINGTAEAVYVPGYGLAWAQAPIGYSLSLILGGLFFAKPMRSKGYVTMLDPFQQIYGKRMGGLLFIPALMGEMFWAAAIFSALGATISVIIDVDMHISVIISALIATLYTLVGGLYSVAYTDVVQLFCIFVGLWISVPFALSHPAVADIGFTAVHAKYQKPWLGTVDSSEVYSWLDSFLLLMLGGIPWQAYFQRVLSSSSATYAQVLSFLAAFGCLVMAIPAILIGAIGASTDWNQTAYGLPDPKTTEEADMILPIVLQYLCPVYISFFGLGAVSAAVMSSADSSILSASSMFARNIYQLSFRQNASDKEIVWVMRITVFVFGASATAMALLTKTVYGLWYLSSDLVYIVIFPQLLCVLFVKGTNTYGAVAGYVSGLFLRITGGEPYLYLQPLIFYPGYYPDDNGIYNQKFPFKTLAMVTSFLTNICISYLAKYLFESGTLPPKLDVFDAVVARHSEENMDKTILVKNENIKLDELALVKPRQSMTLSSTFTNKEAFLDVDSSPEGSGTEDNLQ
# MEKK3 PB1 HTS = modulators of MEKK3-MEK5 PB1 binding, primary screen, biochemical, wildtype MEKK3, multiplex bead flow cytometry, Alexa488-MEK5; bead-based flow cytometry, Alexa488-MEK5 binding to MEKK3; actives lie on both sides; 0 = blocked by unlabeled MEK5, 100 = vehicle; binding response (% of control), % at 10 µM; hit rate 1.4% among 290,000; AID 1529, 2009;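 active = binding response more than 3 SD above or below the average of its plate-row segment, actives on both sides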;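 also: Alexa488 bead fluorescence after subtracting the streptavidin-only scavenger bead signal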
# MEKK2wt PB1 HTS = modulators of MEK5 binding to wildtype MEKK2, primary screen, biochemical, multiplex bead flow cytometry, Alexa488-MEK5; Mitogen-activated protein kinase kinase kinase 2 (Homo sapiens), Q9Y2U5; Alexa488-MEK5 binding to MEKK2 WT; actives lie on both sides; binding response (% of control), % at 10 µM; hit rate 1.1% among 290,000; AID 1531, 2009; in the data active = binding response below about 67% or above about 130%
# CHT allo act = CHT positive allosteric modulators, primary screen, cell-based, membrane potential dye, choline EC20. High affinity choline transporter 1 (Homo sapiens), Q9GZV3. CHT-expressing cells; hits give high values; LV-AA mutant CHT in HEK293 cells. B-score at 10 µM. hit rate 0.49% among 310,000. AID 488977, 2010;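 active = initial fluorescence not abnormally high and integrated response B-score, plate-corrected, over 3 SD above library mean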
# Mot1-301 SUMO = yeast Mot1-301 growth rescue at high temperature, primary screen, SUMOylation pathway inhibitor project, S. cerevisiae, ATP luminescence, 38.5C | hit rate 1% among 320,000 | growth rescue, % at 18.8 µM | AID 2716, 2010 | S. cerevisiae Mot1-301 growth rescue; percent above DMSO median, 100 means doubled;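 active = every valid replicate shows activation above 250% relative to neutral control wells; inactive = the rest, any valid replicate at or below 250%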;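 also: OY570 slx delta 5 strain wells were the positive control but not used for scaling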
# Mot1 SUMO dose = growth restoration of Mot1-301 yeast on galactose, dose response, SUMO pathway inhibitor project, whole organism, S. cerevisiae, ATP luminescence, cherry-picked samples | shares compounds with Mot1-301 SUMO | AID 493004, 2010 | S. cerevisiae Mot1-301 galactose growth, 24 h; -100 = growth of slx-deleted rescue strain | growth activity, percent, % at 42 µM | 2,300 tested, under 10 active;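 active = Signal drops as the depositor expects, and the fitted half-maximal dose is no more than ten times the top valid tested dose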;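 also: more negative values mean stronger growth rescue toward the control strain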
# Active calls of the source: *; i = inactive; x = no result given; + = active, no number. Rows were chosen to be rich in hits. Some 4.1% of all compounds tested hit in one or more screens of this group.
SMILES,MEKK2 mut-MEK5,CHT block,MEKK3 PB1 HTS,MEKK2wt PB1 HTS,CHT allo act,Mot1-301 SUMO,Mot1 SUMO dose
COc1ccc([N+](=O)[O-])cc1NC(=O)C1CCCN1S(=O)(=O)c1cccs1 (stereo not drawn),x,i,x,x,i,418*,0
Cc1cccc(CN2CCN(CC(=O)NCCCN3CCCC3=O)C2=O)c1,-11,i,81,86,i,-19,x
O=C(NNc1ccc([N+](=O)[O-])cc1)Nc1ccccc1,6,i,104,103,i,43,x
Cc1ccc(-c2nn(-c3ccccc3)cc2C(=O)N2CCN(c3ccccn3)CC2)cc1,-2,i,103,99,i,596*,1
CCN(CC)CCCn1c(=S)[nH]c2ccc(Cl)cc2c1=O,2,i,102,101,i,631*,0
Cc1ccc(C(=O)CSc2nnc(COc3ccc(C#N)cc3)n2-c2ccccc2)cc1,-4,i,82,94,i,10,x
O=C(Cc1ccccc1)N1CCCC1c1ccccc1 (stereo not drawn),-1,i,100,100,i,+,0
Cn1c(=O)[nH]c(=O)c2c1nc(SCCO)n2CCCc1ccccc1,-2,i,96,98,i,-12,x
COc1ccc(C(=O)CCS(=O)(=O)c2ccc(C)cc2)cc1OC,9,i,100,107,i,4,x
O=C(COC(=O)[C@@H]1CC(O)CN1S(=O)(=O)c1ccccc1[N+](=O)[O-])Nc1ccc2ccccc2c1 (stereo partly drawn),2,i,107,114,i,495*,0
Cc1nc2ccc(C(=O)N3c4ccccc4CC3C)cc2s1 (stereo not drawn),-2,i,99,97,i,-4,x
CC(C)(C)OC(=O)C[C@H]1C/C=C\C[C@H](CC(=O)N(CCO)Cc2ccccc2)C(=O)N2CCC[C@H]2COC1=O,x,x,x,x,x,-13,x
Cc1cccc(N2CCN(CCCNC(=O)c3ccc(NC(=O)C4=CSCCO4)cc3)CC2C)c1 (stereo not drawn),3,i,99,116,i,445*,0
CCCOC(=O)c1c(NC(=O)/C=C/c2cnn(C)c2C)sc(C(=O)OCC)c1C,4,i,106,104,i,212,x
O=C(O)CN(c1ccccn1)S(=O)(=O)c1ccc(Cl)cc1,3,i,100,102,i,589*,0
O=C(Cc1ccc(F)cc1)Nc1nc(-c2ccc(F)cc2)cs1,-2,i,101,97,i,+,-1
CCN1CCN(C(=O)C(C)Nc2cc(Cl)c(OC)cc2OC)CC1 (stereo not drawn),-7,i,97,94,i,-12,x
O=C(Nc1cc(F)ccc1F)C1CCCO1 (stereo not drawn),-1,i,89,92,i,+,0
C/C(=C\C(=O)N1CCc2ccccc21)C(=O)O,-19,i,97,93,i,587*,2
CC(C)NC(=O)CSc1nnc(-c2ccc(F)cc2)c2ccccc12,-7,i,98,97,i,20,x
CC(=O)c1cccc(N2C(=NC(=O)C3CCCCC3)SC3CS(=O)(=O)CC32)c1 (stereo not drawn),7,i,102,97,i,477*,0
COc1cc(O)oc1C=Nc1ccc(C(=O)O)cc1,-2,i,99,99,i,577*,-2
CN(Cc1ccc(C(C)(C)C)cc1)C(=O)c1ccc2c(=O)n3c(nc2c1)CCC3,x,i,x,x,i,399*,0
O=C(CCSCc1cccc(Cl)c1)NC1CCCC1,0,i,122,102,i,-3,x
Clc1ccc(CONc2ncnc3nonc23)c(Cl)c1,-9,i,101,99,i,+,-2
SMILES,MEKK2 mut-MEK5,CHT block,MEKK3 PB1 HTS,MEKK2wt PB1 HTS,CHT allo act,Mot1-301 SUMO,Mot1 SUMO dose
CCC(C(=O)Nc1cccnc1)c1ccccc1 (stereo not drawn),-5,i,88,94,i,422*,1
O=C(c1ccc2[nH]c(=O)c(=O)[nH]c2c1)N1CCc2ccccc21,3,i,104,106,i,30,x
CCSc1nc2sc3c(c2c(=O)[nH]1)CCCC3,3,i,96,94,i,25,x
COCC(C)n1c(C)cc(C(=O)CSc2ccc(NC(C)=O)cc2)c1C (stereo not drawn),1,i,102,102,i,+,0
Cc1cc(C)cc(SCc2noc(C(=O)NCCC(C)C)c2C(=O)NCCC(C)C)c1,2,i,103,110,i,433,x
CC(O)C(NS(=O)(=O)c1ccc(Cl)cc1)C(=O)OCC(=O)c1c[nH]c2ccccc12 (stereo not drawn),-21,i,76,79,i,4,x
CCCc1nn2c(=O)cc(CSCC(=O)Nc3ccc(OC)cc3)nc2s1,-9,i,92,94,i,539*,1
COc1cc2ccccc2cc1C(=O)Nc1nccs1,0,i,106,104,i,0,x
COc1ccc(C)cc1NC(=O)C12CCC(C)(C(=O)O1)C2(C)C (stereo not drawn),6,i,103,106,i,461*,-1
CCOc1ccc(C(=O)Nc2ccc(N3CCN(C)CC3)cc2)cc1,3,i,98,104,i,-7,x
N#Cc1ccc(OCC(=O)NCC2(N3CCCCC3)CCCCC2)cc1,-1,i,104,103,i,x,x
CCOc1ccc(/C=C2\SC(N3CCc4ccccc4C3)=NC2=O)cc1,-1,i,132,95,i,7,x
O=C(Nc1cccc(Cl)c1)OCc1cncs1,5,i,105,106,i,+,0
Cc1ccc(-c2nnc(SCC#N)n2N)cc1,7,i,101,101,i,+,0

# Screening data: PubChem BioAssay, several laboratories
